Results filed as inconclusive are left out. Activity calls are given as the source filed them. Rule for the calls: active = hit-call score of the fitted dose curve at least 0.9, where 1 is the maximum; inconclusive = response in the unintended direction; inactive = score below 0.9.
Experiments:
[1] = Tanguay_ZF_120hpf_CFIN_legacy: (Legacy) Oregon State University Tanguay Lab 120 Hour Post-fertilization zebrafish Assay for Caudal Fin Malformation (AID 2283649)
Method in brief: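 Dechorionated Tropical 5D wild-type embryos, one per well from 6 hpf, static exposure to 120 hpf at 28C in 0.64% DMSO. Caudal fin malformation scored by brightfield as present/absent; not scored in dead embryos.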

[2] = Tanguay_ZF_120hpf_PIG_legacy: (Legacy) Oregon State University Tanguay Lab 120 Hour Post-fertilization zebrafish Assay for Pigmentation Malformation (AID 2283650)
Method in brief: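 Tropical 5D wild-type zebrafish embryos, dechorionated with pronase at 4 hpf, were exposed singly from 6 hpf to 120 hpf statically at 28C in sealed, dark plates with 0.64% DMSO; pigmentation scored present/absent by brightfield microscopy, fitted against DMSO.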

[3] = Tanguay_ZF_120hpf_CIRC_legacy: (Legacy) Oregon State University Tanguay Lab 120 Hour Post-fertilization zebrafish Assay for Circulatory Malformation (AID 2283651)
Method in brief: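 Dechorionated wild-type 5D zebrafish embryos, one per well, statically exposed from 6 to 120 hpf at 28C with 0.64% DMSO; circulatory malformation scored present/absent by brightfield microscopy at 120 hpf, dead embryos excluded.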

[4] = Tanguay_ZF_120hpf_SWIM_legacy: (Legacy) Oregon State University Tanguay Lab 120 Hour Post-fertilization zebrafish Assay for Swim Bladder Malformation (AID 2283654);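 note: swim bladder malformation in each larva scored yes or no under brightfield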
Method in brief: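 Dechorionated Tropical 5D wild-type embryos, placed singly from 6 hpf, were statically exposed at 28C to 120 hpf with 0.64% DMSO final; swim bladder malformation was scored present/absent by brightfield microscopy, gain of signal relative to DMSO controls.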

[5] = Tanguay_ZF_120hpf_TRUN_legacy: (Legacy) Oregon State University Tanguay Lab 120 Hour Post-fertilization zebrafish Assay for Truncated Body (AID 2283655)
Method in brief: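 Dechorionated Tropical 5D wild-type embryos placed singly from 6 hpf and statically exposed to 120 hpf at 28C, final DMSO 0.64%. Truncated body scored as present/absent by brightfield; not scored in dead embryos.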

[6] = Tanguay_ZF_120hpf_NC_legacy: (Legacy) Oregon State University Tanguay Lab 120 Hour Post-fertilization zebrafish Assay for Notochord and Tail Malformation (AID 2283656)
Method in brief: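 Dechorionated Tropical 5D wild-type zebrafish embryos, one per well from 6 hpf, statically exposed to 120 hpf at 28C in 0.64% DMSO final. Notochord distortion scored present/absent by brightfield; dead embryos excluded.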

## CO[C@H]1/C=C/O[C@@]2(C)Oc3c(C)c(O)c4c(O)c(c(/C=N/N5CCN(C)CC5)c(O)c4c3C2=O)NC(=O)/C(C)=C\C=C\[C@H](C)[C@H](O)[C@@H](C)[C@@H](O)[C@@H](C)[C@H](OC(C)=O)[C@@H]1C
[1]
  outcome: inactive
[2]
  outcome: inactive
[3]
  outcome: inactive
[4]
  outcome: inactive
[5]
  outcome: inactive

## CN(C)c1ccc(C(=C2C=CC(=[N+](C)C)C=C2)c2ccc(N(C)C)cc2)cc1
[1]
  outcome: inactive
[2]
  outcome: inactive
[4]
  outcome: inactive
[5]
  outcome: inactive

## COCC(C)OCC(C)OCC(C)O (stereo not given)
[1]
  outcome: inactive
[2]
  outcome: inactive
[3]
  outcome: inactive
[4]
  outcome: inactive
[5]
  outcome: inactive
[6]
  outcome: inactive

## Cc1ncc(CO)c(CO)c1O
[1]
  outcome: inactive
[2]
  outcome: inactive
[3]
  outcome: inactive
[4]
  outcome: inactive
[5]
  outcome: inactive
[6]
  outcome: inactive

## Cc1cccc2ccccc12
[1]
  outcome: inactive
[2]
  outcome: inactive
[4]
  outcome: inactive
[5]
  outcome: inactive
[6]
  outcome: inactive

## CCCCCc1ccc(N)cc1
[1]
  outcome: inactive
[2]
  outcome: inactive
[4]
  outcome: inactive
[5]
  outcome: inactive
[6]
  outcome: inactive

## CCCCCCCCCC(=O)O
[1]
  outcome: inactive
[2]
  outcome: inactive
[3]
  outcome: inactive
[4]
  outcome: inactive
[5]
  outcome: inactive
[6]
  outcome: inactive

## CC(C)(C)c1cc(/C=C2\SC(N)=NC2=O)cc(C(C)(C)C)c1O
[1]
  outcome: inactive
[2]
  outcome: inactive
[4]
  outcome: inactive
[5]
  outcome: inactive

## COc1ccc2cc(S(=O)(=O)N[C@H](CC(=O)N[C@H](Cc3ccc(CN4[C@H](C)CCC[C@@H]4C)cc3)C(=O)N(C)C(C)C)c3ccc4c(c3)OCO4)ccc2c1
[1]
  outcome: inactive
[2]
  outcome: inactive
[4]
  outcome: inactive
[5]
  outcome: inactive
[6]
  outcome: inactive

## OCCO
[1]
  outcome: inactive
[2]
  outcome: inactive
[4]
  outcome: inactive
[5]
  outcome: inactive
[6]
  outcome: inactive

## CCCCCCCC[Si](OCC)(OCC)OCC
[1]
  outcome: inactive
[2]
  outcome: inactive
[4]
  outcome: inactive
[5]
  outcome: inactive
[6]
  outcome: inactive

## CCCCCCCCOc1ccc(C(=O)c2ccccc2)c(O)c1
[1]
  outcome: inactive
[2]
  outcome: inactive
[4]
  outcome: inactive
[5]
  outcome: inactive
[6]
  outcome: inactive

## O=C(OCCCCCCOC(=O)c1ccccc1)c1ccccc1
[1]
  outcome: inactive
[5]
  outcome: inactive
[6]
  outcome: inactive

## CCO[Si](CCCNC(N)=O)(OCC)OCC
[2]
  outcome: inactive
[4]
  outcome: inactive
[5]
  outcome: inactive
[6]
  outcome: inactive

## CC(=O)N1CCN(c2ccc(OC[C@H]3CO[C@](Cn4ccnc4)(c4ccc(Cl)cc4Cl)O3)cc2)CC1
[1]
  outcome: inactive
[4]
  outcome: inactive
[5]
  outcome: inactive
[6]
  outcome: inactive

## Cc1cc(F)ccc1-c1cc(N2CC[C@@H](O)[C@H]2CO)ncc1N(C)C(=O)C(C)(C)c1cc(C(F)(F)F)cc(C(F)(F)F)c1
[1]
  outcome: inactive
[2]
  outcome: inactive
[4]
  outcome: inactive
[5]
  outcome: inactive
[6]
  outcome: inactive

## Oc1ccccc1
[2]
  outcome: inactive
[4]
  outcome: inactive
[5]
  outcome: inactive
[6]
  outcome: inactive

## CCCCCCCCN(C)CCCCCCCC
[1]
  outcome: inactive
[5]
  outcome: inactive
[6]
  outcome: inactive

## COc1cc(C(=O)NC2CCN(C)CC2)ccc1Nc1ncc2c(n1)N(C1CCCC1)CC(F)(F)C(=O)N2C
[1]
  outcome: inactive
[2]
  outcome: inactive
[4]
  outcome: inactive
[5]
  AC50: 31 µM (active)
[6]
  AC50: 33 µM (active)

## CCCCCCCCCCCC[N+](C)(C)C
[1]
  outcome: inactive
[2]
  outcome: inactive
[4]
  outcome: inactive
[5]
  outcome: inactive
[6]
  outcome: inactive

## O=C(O)Cn1c(=O)n(Cc2ccc(Br)cc2F)c(=O)c2ccc(Cl)cc21
[1]
  outcome: inactive
[2]
  outcome: inactive
[4]
  outcome: inactive
[5]
  outcome: inactive
[6]
  outcome: inactive

## Cc1c2ccccc2c(C)c2c1ccc1ccccc12
[1]
  AC50: 25.8 µM (active)
[2]
  outcome: inactive
[5]
  outcome: inactive
[6]
  outcome: inactive

## CC(C)(O)c1ccc(CNC(=O)c2cccnc2Oc2ccc3nonc3c2)cc1
[1]
  outcome: inactive
[3]
  outcome: inactive
[4]
  outcome: inactive
[5]
  outcome: inactive

## O=C=NCCCCCCN=C=O
[1]
  outcome: inactive
[5]
  outcome: inactive

## CC[C@H](NC(=O)c1cc(F)ccc1NS(=O)(=O)c1cccc2cccnc12)c1ccccc1
[1]
  outcome: inactive
[3]
  outcome: inactive
[4]
  outcome: inactive
[5]
  outcome: inactive
[6]
  outcome: inactive

## O=C(O)c1ccccc1-n1cc(C(=O)O)c(=O)c2cc(Nc3c(F)cc(F)cc3Cl)c(Cl)cc21
[1]
  outcome: inactive
[4]
  outcome: inactive
[6]
  outcome: inactive

## Cc1cc2c(cc1C(F)(F)F)N(C(=O)Nc1ccc(Oc3cccnc3C)nc1)CC2
[1]
  outcome: inactive
[2]
  outcome: inactive
[4]
  outcome: inactive
[5]
  outcome: inactive
[6]
  outcome: inactive

## Cc1ccc2oc(CN(Cc3ccccc3)C(=O)Nc3c(F)cc(F)cc3F)c(-c3ccc(Cl)cc3)c2c1
[1]
  outcome: inactive
[2]
  outcome: inactive
[5]
  outcome: inactive
[6]
  outcome: inactive

## O=CCCCC=O
[1]
  outcome: inactive
[2]
  outcome: inactive
[4]
  outcome: inactive
[5]
  outcome: inactive
[6]
  outcome: inactive

## O=C(O)Cc1cc(I)c(Oc2ccc(O)c(I)c2)c(I)c1
[1]
  outcome: inactive
[2]
  AC50: 0.177 µM (active)
[4]
  outcome: inactive
[5]
  outcome: inactive
[6]
  outcome: inactive

## CCCC(=O)OCCC(C)C
[2]
  outcome: inactive
[3]
  outcome: inactive
[4]
  outcome: inactive
[5]
  outcome: inactive
[6]
  outcome: inactive

## CCCCOC(=O)CC(CC(=O)OCCCC)(OC(C)=O)C(=O)OCCCC
[2]
  outcome: inactive
[3]
  outcome: inactive
[4]
  outcome: inactive
[5]
  outcome: inactive
